Source: PubChem BioAssay (EPA / NIEHS)
Inconclusive results are not listed. Calls of active or inactive are those of the source. How the source made its calls, unless noted: active means hit-call score of the fitted dose curve at least 0.9, where 1 is the maximum; inconclusive means response in the unintended direction; inactive means score below 0.9.

What was measured:
[1] = ATG_TAL_CIS: Attagene CIS-FACTORIAL HepG2 Assay for human TAL Basal Promoter (AID 2282966; active means hit-call score of the fitted dose curve at least 0.9, where 1 is the maximum; inactive means score below 0.9;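 further: background control endpoint measuring basal TAL promoter reporter mRNA not a specific factor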); conditions: HepG2 Attagene cis-factorial TAL promoter reporter; actives raise or lower the signal
Outline: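 HepG2 cells were transiently transfected with promoter-driven multiplexed reporter units and dosed for 24 h. Reporter mRNA was measured by RT-PCR with capillary electrophoresis fluorescence; bidirectional fits used DMSO as baseline, serving as a background control.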

[2] = ATG_TGFb_CIS: Attagene CIS-FACTORIAL HepG2 Assay for human Transforming Growth Factor (TGF) (AID 2282967; active means hit-call score of the fitted dose curve at least 0.9, where 1 is the maximum; inactive means score below 0.9); conditions: HepG2 Attagene CIS TGFb reporter, mRNA transcription; actives raise or lower the signal
Outline: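 Cells were dosed for 24 hours, after which total RNA was reverse-transcribed and reporter sequences amplified, labeled and sized by capillary electrophoresis. Activity was fitted in both directions against DMSO.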

[3] = ATG_VDRE_CIS: Attagene CIS-FACTORIAL HepG2 Assay for human Vitamin D Receptor Element (VDRE) (AID 2282968; active means hit-call score of the fitted dose curve at least 0.9, where 1 is the maximum; inactive means score below 0.9); conditions: HepG2 VDRE cis-reporter transcription, actives raise or lower the signal
Outline: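 In transiently transfected HepG2 liver cells, gain or loss of reporter mRNA after 24 h exposure is scored relative to DMSO, using fluorescence detection by capillary electrophoresis of RT-PCR products.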

[4] = target: Nuclear receptor subfamily 1 group I member 3 (Homo sapiens) (UniProt Q14994); test: ATG_CAR_TRANS: Attagene TRANS-FACTORIAL HepG2 Assay for human Constitutive Androstane Receptor (CAR) (AID 2282969); conditions: HepG2 Attagene TRANS-FACTORIAL CAR reporter;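 further: activators raise reporter mRNA above DMSO so AC50 marks induction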
Chain of Nuclear receptor subfamily 1 group I member 3 (Homo sapiens) (Q14994 whole entry, looked up, the tested form may be a part): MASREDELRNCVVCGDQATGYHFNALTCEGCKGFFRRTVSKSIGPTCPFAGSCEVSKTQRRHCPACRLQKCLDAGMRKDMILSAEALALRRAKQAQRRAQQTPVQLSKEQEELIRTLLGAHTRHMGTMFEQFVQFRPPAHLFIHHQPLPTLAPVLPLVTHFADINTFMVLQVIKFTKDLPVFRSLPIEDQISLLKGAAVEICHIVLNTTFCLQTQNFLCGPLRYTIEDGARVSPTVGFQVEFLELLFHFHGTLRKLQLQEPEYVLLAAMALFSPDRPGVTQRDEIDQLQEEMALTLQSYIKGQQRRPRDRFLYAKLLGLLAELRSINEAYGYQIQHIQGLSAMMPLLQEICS
Outline: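 Readout is reporter mRNA induction, quantified by fluorescent primer extension and capillary electrophoresis after RT-PCR. Cells were HepG2 transiently carrying chimeric NR-Gal4 constructs with GAL4-UAS reporters, treated for 24 h; activity scored upward from DMSO.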

[5] = target: Steroid hormone receptor ERR1 (Homo sapiens) (UniProt P11474); test: ATG_ERRa_TRANS: Attagene TRANS-FACTORIAL HepG2 Assay for human Estrogen-Related Receptor alpha (ERRa) (AID 2282971); conditions: HepG2 Attagene TRANS reporter, ERRa transactivation
Chain of Steroid hormone receptor ERR1 (Homo sapiens) (P11474 whole entry, looked up, the tested form may be a part): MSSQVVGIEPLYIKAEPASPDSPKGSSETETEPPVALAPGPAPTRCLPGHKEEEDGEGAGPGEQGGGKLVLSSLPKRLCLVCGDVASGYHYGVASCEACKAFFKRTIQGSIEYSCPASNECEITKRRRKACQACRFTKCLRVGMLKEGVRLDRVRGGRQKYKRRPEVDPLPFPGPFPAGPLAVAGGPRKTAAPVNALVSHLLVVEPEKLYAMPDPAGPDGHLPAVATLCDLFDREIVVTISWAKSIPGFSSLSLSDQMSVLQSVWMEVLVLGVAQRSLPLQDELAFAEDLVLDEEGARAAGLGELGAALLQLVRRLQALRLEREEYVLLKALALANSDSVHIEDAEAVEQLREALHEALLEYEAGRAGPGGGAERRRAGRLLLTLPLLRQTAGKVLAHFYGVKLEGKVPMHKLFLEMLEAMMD
Outline: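 HepG2 cells transiently transfected with multiplexed GAL4-UAS reporter units reading chimeric ERRa-Gal4 activity; 24 h compound exposure. Reporter mRNA measured by RT-PCR, 6-FAM labelling, HpaI digest and capillary electrophoresis; gain of signal fitted versus DMSO baseline.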

[6] = target: X-box-binding protein 1 (Homo sapiens) (UniProt P17861); test: ATG_Xbp1_CIS: Attagene CIS-FACTORIAL HepG2 Assay for human X-box Binding Protein 1 (XBP1) (AID 2282972; active means hit-call score of the fitted dose curve at least 0.9, where 1 is the maximum; inactive means score below 0.9); conditions: HepG2 XBP1 cis-element reporter, Attagene multiplex; actives raise or lower the signal
Chain of X-box-binding protein 1 (Homo sapiens) (P17861 whole entry, looked up): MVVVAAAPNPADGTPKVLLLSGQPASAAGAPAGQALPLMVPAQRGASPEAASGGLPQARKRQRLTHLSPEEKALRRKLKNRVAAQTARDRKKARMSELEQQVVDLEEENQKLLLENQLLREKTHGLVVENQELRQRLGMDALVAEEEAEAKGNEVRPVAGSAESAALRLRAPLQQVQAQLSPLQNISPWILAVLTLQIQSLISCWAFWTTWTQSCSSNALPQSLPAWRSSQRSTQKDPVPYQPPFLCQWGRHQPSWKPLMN
Outline: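 HepG2 cells transiently transfected with multiple cis-element reporter units report endogenous TF activity; 24 h exposure, then reporter mRNA measured by RT-PCR, 6-FAM labelling, HpaI digestion and capillary electrophoresis. Bidirectional fitting versus DMSO.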

[7] = ATG_M_19_TRANS: Attagene TRANS-FACTORIAL HepG2 Assay for M19 Transcription Factor (Internal Marker) (AID 2282974); conditions: HepG2 Attagene TRANS-FACTORIAL M19 internal marker reporter
Outline: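 Background-control readout: after 24 h chemical exposure of transfected HepG2 carrying GAL4-driven reporter units, RNA was reverse-transcribed, amplified, fluorescently labeled and sized by capillary electrophoresis; gain-of-signal fit against DMSO.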

[8] = ATG_GAL4_TRANS: Attagene TRANS-FACTORIAL HepG2 Assay for GAL4 (Internal Marker) (AID 2282976); conditions: HepG2 Attagene TRANS GAL4 internal marker reporter
Outline: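 HepG2 cells transiently transfected with multiplexed GAL4-UAS reporter constructs were dosed for 24 h. Reporter mRNA was measured by RT-PCR, 6-FAM primer extension, HpaI digestion and capillary electrophoresis, and gain of signal was fitted relative to DMSO.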

[9] = target: Estrogen-related receptor gamma (Homo sapiens) (UniProt P62508); test: ATG_ERRg_TRANS: Attagene TRANS-FACTORIAL HepG2 Assay for human Estrogen-Related Receptor gamma (ERRg) (AID 2282977); conditions: HepG2 Attagene TRANS reporter, ERRg transactivation;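 further: hits increase reporter signal over DMSO so potencies reflect activators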
Chain of Estrogen-related receptor gamma (Homo sapiens) (P62508 whole entry, looked up, the tested form may be a part): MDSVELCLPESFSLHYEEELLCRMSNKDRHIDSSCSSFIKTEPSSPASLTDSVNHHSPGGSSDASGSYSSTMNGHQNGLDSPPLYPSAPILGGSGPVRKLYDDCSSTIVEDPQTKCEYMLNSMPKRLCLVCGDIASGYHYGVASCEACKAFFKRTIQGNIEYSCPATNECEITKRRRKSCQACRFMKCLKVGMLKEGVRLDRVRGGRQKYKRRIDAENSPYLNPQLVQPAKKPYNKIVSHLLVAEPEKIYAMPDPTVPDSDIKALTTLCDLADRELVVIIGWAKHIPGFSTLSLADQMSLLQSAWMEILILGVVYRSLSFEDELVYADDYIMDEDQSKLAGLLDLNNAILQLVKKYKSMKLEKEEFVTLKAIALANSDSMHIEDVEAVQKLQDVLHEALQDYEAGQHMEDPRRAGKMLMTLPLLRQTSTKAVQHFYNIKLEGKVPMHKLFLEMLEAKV
Outline: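 HepG2 cells transiently transfected with multiplexed GAL4-UAS reporter units and chimeric NR-Gal4 constructs were exposed to test chemicals for 24 h. Reporter mRNA was measured by RT-PCR, 6-FAM primer extension, HpaI digestion and capillary electrophoresis; gain-of-signal versus DMSO.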

[10] = target: Hepatocyte nuclear factor 4-alpha (Homo sapiens) (UniProt P41235); test: ATG_HNF4a_TRANS: Attagene TRANS-FACTORIAL HepG2 Assay for human Hepatocyte Nuclear Factor 4 alpha (HNF4a) (AID 2282982); conditions: HepG2 HNF4a transactivation reporter, mRNA readout
Chain of Hepatocyte nuclear factor 4-alpha (Homo sapiens) (P41235 whole entry, looked up): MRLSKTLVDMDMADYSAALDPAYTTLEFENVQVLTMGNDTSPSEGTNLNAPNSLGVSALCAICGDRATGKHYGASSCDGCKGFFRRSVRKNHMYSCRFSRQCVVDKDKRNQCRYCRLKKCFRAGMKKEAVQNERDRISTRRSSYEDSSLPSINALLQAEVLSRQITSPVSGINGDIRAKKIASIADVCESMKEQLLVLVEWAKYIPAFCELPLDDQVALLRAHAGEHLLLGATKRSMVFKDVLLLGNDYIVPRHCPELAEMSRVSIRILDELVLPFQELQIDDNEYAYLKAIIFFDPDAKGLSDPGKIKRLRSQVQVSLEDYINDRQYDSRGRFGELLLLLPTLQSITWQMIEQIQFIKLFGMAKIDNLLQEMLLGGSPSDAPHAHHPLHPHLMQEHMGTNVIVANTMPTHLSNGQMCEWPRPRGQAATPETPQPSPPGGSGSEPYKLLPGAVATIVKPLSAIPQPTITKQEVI
Outline: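 Transfected HepG2 reporter cells are dosed for 24 h; reporter RNA is reverse-transcribed, amplified, fluorescently labelled and HpaI-digested before CE sizing. Positive-direction fit against DMSO.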

[11] = target: Nuclear receptor subfamily 4 group A member 2 (Homo sapiens) (UniProt P43354); test: ATG_NURR1_TRANS: Attagene TRANS-FACTORIAL HepG2 Assay for human Nuclear Receptor Related Protein 1 (NURR1) (AID 2282985); conditions: HepG2 Attagene TRANS reporter, mRNA readout
Outline: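 Cells: HepG2, transiently transfected. Exposure: 24 h. Detection: fluorescence of labelled RT-PCR products separated by capillary electrophoresis; upward fit versus DMSO.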

[12] = target: Transcriptional activator Myb (Homo sapiens) (UniProt P10242); test: ATG_Myb_CIS: Attagene CIS-FACTORIAL HepG2 Assay for human Myeloblastosis (Myb) Proto-Oncogene Transcription Factor (AID 2282986; active means hit-call score of the fitted dose curve at least 0.9, where 1 is the maximum; inactive means score below 0.9); conditions: HepG2 Attagene CIS-FACTORIAL Myb reporter transcription; actives raise or lower the signal
Chain of Transcriptional activator Myb (Homo sapiens) (P10242 whole entry, looked up): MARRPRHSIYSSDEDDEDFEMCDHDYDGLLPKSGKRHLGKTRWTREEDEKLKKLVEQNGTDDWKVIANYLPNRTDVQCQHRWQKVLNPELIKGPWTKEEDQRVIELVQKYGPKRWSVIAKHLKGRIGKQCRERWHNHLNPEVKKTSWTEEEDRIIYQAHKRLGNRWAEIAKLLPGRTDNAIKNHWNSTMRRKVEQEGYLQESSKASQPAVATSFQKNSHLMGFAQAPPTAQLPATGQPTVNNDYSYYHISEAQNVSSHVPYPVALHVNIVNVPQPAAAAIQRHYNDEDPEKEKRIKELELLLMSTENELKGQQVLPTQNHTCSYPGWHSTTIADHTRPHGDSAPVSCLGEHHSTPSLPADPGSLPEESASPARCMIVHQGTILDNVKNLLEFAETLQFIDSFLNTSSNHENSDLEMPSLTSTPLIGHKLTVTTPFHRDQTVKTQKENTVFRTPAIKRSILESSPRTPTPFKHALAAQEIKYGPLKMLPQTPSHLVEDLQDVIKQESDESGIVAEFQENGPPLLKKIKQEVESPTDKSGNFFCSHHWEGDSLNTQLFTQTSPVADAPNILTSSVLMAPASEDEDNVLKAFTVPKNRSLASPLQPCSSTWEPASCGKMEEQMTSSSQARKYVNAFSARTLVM
Outline: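 Reporter mRNA is quantified by RT-PCR and capillary electrophoresis 24 h after dosing HepG2 cells transfected with cis-regulated reporter units, which track endogenous transcription factor activity. Gain and loss of signal are fitted versus DMSO baseline.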

[13] = target: Estrogen receptor (Homo sapiens) (UniProt P03372); test: ATG_ERa_TRANS: Attagene TRANS-FACTORIAL HepG2 Assay for human Estrogen Receptor alpha (ERa) (AID 2282970); conditions: HepG2 Attagene TRANS ERa GAL4 reporter, mRNA
Chain of Estrogen receptor (Homo sapiens) (P03372 whole entry, looked up, the tested form may be a part): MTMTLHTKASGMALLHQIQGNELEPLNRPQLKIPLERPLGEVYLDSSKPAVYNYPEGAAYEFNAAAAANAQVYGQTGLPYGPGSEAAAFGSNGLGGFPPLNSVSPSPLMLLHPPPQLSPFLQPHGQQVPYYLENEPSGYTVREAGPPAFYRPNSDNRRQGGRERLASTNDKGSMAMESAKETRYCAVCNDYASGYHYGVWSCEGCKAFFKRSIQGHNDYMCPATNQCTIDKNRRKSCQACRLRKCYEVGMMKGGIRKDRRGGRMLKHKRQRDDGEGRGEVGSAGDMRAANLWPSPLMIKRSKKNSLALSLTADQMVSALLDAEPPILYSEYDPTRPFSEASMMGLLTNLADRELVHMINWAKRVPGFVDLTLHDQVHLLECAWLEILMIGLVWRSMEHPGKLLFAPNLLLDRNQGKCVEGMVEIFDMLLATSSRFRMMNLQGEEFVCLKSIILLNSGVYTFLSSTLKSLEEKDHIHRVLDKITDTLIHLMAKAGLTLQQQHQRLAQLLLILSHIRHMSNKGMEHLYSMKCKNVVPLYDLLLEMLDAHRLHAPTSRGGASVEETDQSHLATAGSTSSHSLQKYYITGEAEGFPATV
Outline: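 HepG2 cells transiently transfected with multiplexed GAL4-UAS reporter units; ERa activity read via exogenous chimeric NR-Gal4 protein. After 24 hour compound exposure, reporter mRNA measured by RT-PCR with 6-FAM labelling and capillary electrophoresis; gain-of-signal fitted relative to DMSO.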

[14] = target: Oxysterols receptor LXR-beta (Homo sapiens) (UniProt P55055); test: ATG_LXRb_TRANS: Attagene TRANS-FACTORIAL HepG2 Assay for human Liver X Receptor beta (LXRb) (AID 2282981); conditions: HepG2 Attagene TRANS GAL4-LXRb reporter, mRNA
Chain of Oxysterols receptor LXR-beta (Homo sapiens) (P55055 whole entry, looked up, the tested form may be a part): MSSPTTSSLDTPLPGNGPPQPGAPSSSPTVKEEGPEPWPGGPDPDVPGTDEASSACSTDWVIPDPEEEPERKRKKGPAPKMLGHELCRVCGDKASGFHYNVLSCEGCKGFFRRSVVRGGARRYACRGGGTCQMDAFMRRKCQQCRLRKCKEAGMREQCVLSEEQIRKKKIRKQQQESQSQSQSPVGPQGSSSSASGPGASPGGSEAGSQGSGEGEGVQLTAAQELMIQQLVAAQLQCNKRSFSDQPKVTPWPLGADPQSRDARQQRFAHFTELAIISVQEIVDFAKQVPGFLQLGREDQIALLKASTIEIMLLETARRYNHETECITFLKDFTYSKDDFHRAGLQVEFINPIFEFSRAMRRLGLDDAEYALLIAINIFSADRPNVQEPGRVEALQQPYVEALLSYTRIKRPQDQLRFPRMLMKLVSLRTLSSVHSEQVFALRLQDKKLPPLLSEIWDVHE
Outline: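 Cells: HepG2, transiently transfected with GAL4-UAS reporter units plus LXRb-Gal4 fusion. Treatment: 24 h. Detection: reporter mRNA by RT-PCR, 6-FAM labelling, HpaI digestion, capillary electrophoresis.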

[15] = ATG_M_06_TRANS: Attagene TRANS-FACTORIAL HepG2 Assay for M06 Transcription Factor (Internal Marker) (AID 2282983); conditions: HepG2 Attagene TRANS M06 internal marker reporter;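 further: reporter transcript level by RT-PCR then capillary electrophoresis fluorescence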
Outline: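 HepG2 cells transiently transfected with multiplexed GAL4-UAS reporter transcription units; after 24 h compound exposure, reporter mRNA measured by RT-PCR, FAM-labelled primer extension, HpaI digestion and capillary electrophoresis. Gain-of-signal fitted versus DMSO baseline; background control readout.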

[16] = target: Androgen receptor (Homo sapiens) (UniProt P10275); test: ATG_AR_TRANS: Attagene TRANS-FACTORIAL HepG2 Assay for human Androgen Receptor (AR) (AID 2282973); conditions: HepG2 Attagene TRANS-FACTORIAL AR reporter transcription
Outline: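 HepG2 cells transiently transfected with multiplexed GAL4-UAS reporter units and chimeric NR-Gal4 fusion; 24 h compound exposure. Reporter mRNA measured by RT-PCR, 6-FAM labelling, HpaI digestion and capillary electrophoresis; gain-of-signal fitted relative to DMSO baseline.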

[17] = target: Glucocorticoid receptor (Homo sapiens) (UniProt P04150); test: ATG_GR_TRANS: Attagene TRANS-FACTORIAL HepG2 Assay for human Glucocorticoid Receptor (GR) (AID 2282978); conditions: HepG2 Attagene TRANS GR reporter, mRNA transcription;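 further: activators score as hits since higher reporter transcript over DMSO is fitted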
Outline: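 Readout is reporter transcript from a chimeric GR-Gal4 acting on GAL4-UAS in transfected human HepG2 liver cells after 24 h exposure, quantified by RT-PCR and capillary electrophoresis. Activation fitted upward against DMSO.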

[18] = target: Bile acid receptor (Homo sapiens) (UniProt Q96RI1); test: ATG_FXR_TRANS: Attagene TRANS-FACTORIAL HepG2 Assay for Farnesoid X Receptor (FXR) (AID 2282979); conditions: HepG2 Attagene TRANS FXR-GAL4 reporter transcription;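 further: hits raise reporter mRNA above DMSO so AC50 marks FXR activation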
Chain of Bile acid receptor (Homo sapiens) (Q96RI1 whole entry, looked up, the tested form may be a part): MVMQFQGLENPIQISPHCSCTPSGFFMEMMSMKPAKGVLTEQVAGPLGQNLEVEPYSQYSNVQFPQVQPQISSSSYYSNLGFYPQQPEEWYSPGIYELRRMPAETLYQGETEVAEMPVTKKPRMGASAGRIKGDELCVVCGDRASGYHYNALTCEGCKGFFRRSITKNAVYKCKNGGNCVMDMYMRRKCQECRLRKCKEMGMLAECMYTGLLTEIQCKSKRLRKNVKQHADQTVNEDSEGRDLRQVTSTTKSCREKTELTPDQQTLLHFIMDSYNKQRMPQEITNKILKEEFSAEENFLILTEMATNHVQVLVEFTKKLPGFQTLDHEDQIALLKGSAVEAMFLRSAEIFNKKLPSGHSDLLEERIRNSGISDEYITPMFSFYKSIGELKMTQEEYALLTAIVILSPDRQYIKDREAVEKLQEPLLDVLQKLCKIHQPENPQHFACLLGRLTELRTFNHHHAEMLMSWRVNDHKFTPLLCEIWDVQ
Outline: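 HepG2 cells transiently transfected with reporter constructs in which a chimeric FXR-GAL4 protein drives a GAL4-UAS reporter; 24 h compound exposure. Reporter mRNA measured by RT-PCR, FAM labelling, HpaI digestion and capillary electrophoresis; gain-of-signal versus DMSO.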

[19] = target: Oxysterols receptor LXR-alpha (Homo sapiens) (UniProt Q13133); test: ATG_LXRa_TRANS: Attagene TRANS-FACTORIAL HepG2 Assay for human Liver X Receptor alpha (LXRa) (AID 2282980); conditions: HepG2 Attagene TRANS reporter, LXRa transactivation
Chain of Oxysterols receptor LXR-alpha (Homo sapiens) (Q13133 whole entry, looked up, the tested form may be a part): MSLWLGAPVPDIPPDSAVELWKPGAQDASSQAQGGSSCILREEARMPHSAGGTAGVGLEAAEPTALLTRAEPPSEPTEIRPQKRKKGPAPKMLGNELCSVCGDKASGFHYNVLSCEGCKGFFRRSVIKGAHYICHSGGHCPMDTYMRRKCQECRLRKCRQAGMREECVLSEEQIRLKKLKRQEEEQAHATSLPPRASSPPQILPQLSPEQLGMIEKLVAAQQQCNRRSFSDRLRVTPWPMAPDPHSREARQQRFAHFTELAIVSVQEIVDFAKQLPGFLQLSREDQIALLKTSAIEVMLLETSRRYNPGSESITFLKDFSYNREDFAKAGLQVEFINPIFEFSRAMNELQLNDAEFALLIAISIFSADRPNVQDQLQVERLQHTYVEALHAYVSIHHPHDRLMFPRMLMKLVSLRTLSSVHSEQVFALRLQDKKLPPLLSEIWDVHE
Outline: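 HepG2 cells were transiently transfected with multiplexed reporter units driven by chimeric LXRa–GAL4 fusion proteins, then dosed for 24 h. Reporter mRNA was quantified by RT-PCR, fluorescent labelling and capillary electrophoresis; gain of signal fitted against DMSO baseline.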

[20] = ATG_M_32_TRANS: Attagene TRANS-FACTORIAL HepG2 Assay for M32 Transcription Factor (Internal Marker) (AID 2282984); conditions: HepG2 Attagene TRANS M32 internal marker reporter
Outline: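 Using transiently transfected HepG2 cells exposed to test chemicals for 24 h, reporter transcripts are converted to labelled cDNA fragments and quantified by capillary electrophoresis. DMSO defines the activity baseline.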

## CCCCOCC1CO1 (centres undefined)
[1]
  outcome: inactive
[2]
  outcome: inactive
[3]
  outcome: inactive
[4]
  outcome: inactive
[5]
  outcome: inactive
[6]
  outcome: inactive
[7]
  outcome: inactive
[8]
  outcome: inactive
[9]
  outcome: inactive
[10]
  outcome: inactive
[11]
  outcome: inactive
[12]
  outcome: inactive

## [N-]=[N+]=[N-]
[1]
  outcome: inactive
[2]
  outcome: inactive
[3]
  outcome: inactive
[4]
  outcome: inactive
[13]
  outcome: inactive
[6]
  outcome: inactive
[14]
  AC50: 100 µM (active)
[15]
  outcome: inactive
[12]
  outcome: inactive

## CC(=O)c1ccc(-c2ccccc2)cc1
[1]
  outcome: inactive
[2]
  outcome: inactive
[3]
  AC50: 32 µM (active)
[4]
  outcome: inactive
[13]
  AC50: 6.19 µM (active)
[6]
  outcome: inactive
[16]
  outcome: inactive
[17]
  outcome: inactive
[18]
  outcome: inactive
[19]
  outcome: inactive
[14]
  outcome: inactive
[15]
  outcome: inactive
[20]
  outcome: inactive
[12]
  outcome: inactive

## CCOP(=O)(O)C(N)=O
[1]
  outcome: inactive
[2]
  outcome: inactive
[3]
  outcome: inactive
[4]
  outcome: inactive
[13]
  outcome: inactive
[6]
  outcome: inactive
[7]
  outcome: inactive
[8]
  outcome: inactive
[18]
  outcome: inactive
[14]
  outcome: inactive
[15]
  outcome: inactive
[20]
  outcome: inactive
[12]
  outcome: inactive

## C=C(C)C(=O)OCC1CO1 (centres undefined)
[1]
  outcome: inactive
[3]
  outcome: inactive
[6]
  outcome: inactive
[8]
  outcome: inactive
[17]
  outcome: inactive
[10]
  outcome: inactive
[15]
  outcome: inactive
[20]
  outcome: inactive
[12]
  outcome: inactive

## NC(=O)C(F)(F)C(F)(F)F
[1]
  outcome: inactive
[3]
  outcome: inactive
[13]
  outcome: inactive
[5]
  outcome: inactive
[6]
  outcome: inactive
[16]
  outcome: inactive
[7]
  outcome: inactive
[8]
  outcome: inactive
[9]
  outcome: inactive
[17]
  outcome: inactive
[18]
  outcome: inactive
[15]
  outcome: inactive
[12]
  outcome: inactive

## CN(C)C(=O)Cl
[1]
  outcome: inactive
[3]
  outcome: inactive
[5]
  outcome: inactive
[6]
  outcome: inactive
[9]
  outcome: inactive
[17]
  outcome: inactive
[14]
  outcome: inactive
[15]
  outcome: inactive
[20]
  outcome: inactive
[12]
  outcome: inactive

## CCCCc1ccc(O)cc1
[1]
  outcome: inactive
[4]
  outcome: inactive
[13]
  AC50: 4.66 µM (active)
[6]
  outcome: inactive
[7]
  outcome: inactive
[8]
  outcome: inactive
[17]
  outcome: inactive
[18]
  outcome: inactive
[15]
  outcome: inactive
[20]
  outcome: inactive
[11]
  outcome: inactive
[12]
  outcome: inactive

## CC(C)(C)N(NC(=O)c1ccc(Cl)cc1)C(=O)c1ccccc1
[1]
  outcome: inactive
[3]
  outcome: inactive
[13]
  outcome: inactive
[6]
  outcome: inactive
[8]
  outcome: inactive
[17]
  outcome: inactive
[18]
  outcome: inactive
[19]
  outcome: inactive
[14]
  outcome: inactive
[15]
  outcome: inactive
[12]
  outcome: inactive

## O=S1(=O)OCC2C(CO1)C1(Cl)C(Cl)=C(Cl)C2(Cl)C1(Cl)Cl (centres undefined)
[1]
  outcome: inactive
[4]
  outcome: inactive
[13]
  outcome: inactive
[6]
  AC50: 167 µM (active)
[17]
  outcome: inactive
[18]
  outcome: inactive
[19]
  outcome: inactive
[15]
  outcome: inactive
[20]
  outcome: inactive
[12]
  outcome: inactive

## CCCCN(CCCC)SN(C)C(=O)Oc1cccc2c1OC(C)(C)C2
[1]
  outcome: inactive
[3]
  outcome: inactive
[4]
  outcome: inactive
[13]
  AC50: 75.5 µM (active)
[6]
  outcome: inactive
[7]
  outcome: inactive
[8]
  outcome: inactive
[17]
  outcome: inactive
[10]
  outcome: inactive
[15]
  outcome: inactive
[12]
  outcome: inactive
